# Measurements as given in ChEMBL document CHEMBL1961873, “Compounds: GSK PKIS; Assays: Nanosyn kinase panel” (2012).
# Columns and labels:
# [1] = target: Sphingosine kinase 1 (Homo sapiens) (UniProt Q9NYA1); conditions: at 1 µM;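 also: mean SPHK1 inhibition value reported from the GSK PKIS kinase panel screen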
# [2] = target: T1, Sphingosine kinase 2 (Homo sapiens) (UniProt Q9NRA0); conditions: at 0.1 µM
# T1 sequence (whole entry): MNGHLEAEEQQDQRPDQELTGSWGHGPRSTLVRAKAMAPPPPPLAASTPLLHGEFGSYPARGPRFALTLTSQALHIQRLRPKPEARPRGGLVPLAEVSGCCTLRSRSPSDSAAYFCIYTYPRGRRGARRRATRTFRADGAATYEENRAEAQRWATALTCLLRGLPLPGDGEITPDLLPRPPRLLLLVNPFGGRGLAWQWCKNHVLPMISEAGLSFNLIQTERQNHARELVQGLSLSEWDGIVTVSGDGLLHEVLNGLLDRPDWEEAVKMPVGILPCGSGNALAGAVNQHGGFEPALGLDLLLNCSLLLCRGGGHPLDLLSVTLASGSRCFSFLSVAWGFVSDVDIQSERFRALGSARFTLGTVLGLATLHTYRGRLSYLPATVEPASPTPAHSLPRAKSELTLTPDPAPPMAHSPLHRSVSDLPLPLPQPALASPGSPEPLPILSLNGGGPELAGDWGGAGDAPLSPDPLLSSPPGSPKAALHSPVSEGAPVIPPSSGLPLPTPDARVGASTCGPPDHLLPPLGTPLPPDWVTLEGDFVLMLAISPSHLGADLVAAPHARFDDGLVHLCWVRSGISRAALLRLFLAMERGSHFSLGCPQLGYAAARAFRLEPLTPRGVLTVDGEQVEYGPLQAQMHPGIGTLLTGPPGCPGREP
# [3] = target: T1, Sphingosine kinase 2 (Homo sapiens); conditions: at 1 µM
# [4] = target: Casein kinase II subunit alpha (Homo sapiens) (UniProt P68400); conditions: at 0.1 µM
# [5] = target: Casein kinase II subunit alpha (Homo sapiens) (UniProt P68400); conditions: at 1 µM
# [6] = target: T2, Inhibitor of nuclear factor kappa-B kinase subunit alpha (Homo sapiens) (UniProt O15111); conditions: at 0.1 µM
# T2 sequence (whole entry): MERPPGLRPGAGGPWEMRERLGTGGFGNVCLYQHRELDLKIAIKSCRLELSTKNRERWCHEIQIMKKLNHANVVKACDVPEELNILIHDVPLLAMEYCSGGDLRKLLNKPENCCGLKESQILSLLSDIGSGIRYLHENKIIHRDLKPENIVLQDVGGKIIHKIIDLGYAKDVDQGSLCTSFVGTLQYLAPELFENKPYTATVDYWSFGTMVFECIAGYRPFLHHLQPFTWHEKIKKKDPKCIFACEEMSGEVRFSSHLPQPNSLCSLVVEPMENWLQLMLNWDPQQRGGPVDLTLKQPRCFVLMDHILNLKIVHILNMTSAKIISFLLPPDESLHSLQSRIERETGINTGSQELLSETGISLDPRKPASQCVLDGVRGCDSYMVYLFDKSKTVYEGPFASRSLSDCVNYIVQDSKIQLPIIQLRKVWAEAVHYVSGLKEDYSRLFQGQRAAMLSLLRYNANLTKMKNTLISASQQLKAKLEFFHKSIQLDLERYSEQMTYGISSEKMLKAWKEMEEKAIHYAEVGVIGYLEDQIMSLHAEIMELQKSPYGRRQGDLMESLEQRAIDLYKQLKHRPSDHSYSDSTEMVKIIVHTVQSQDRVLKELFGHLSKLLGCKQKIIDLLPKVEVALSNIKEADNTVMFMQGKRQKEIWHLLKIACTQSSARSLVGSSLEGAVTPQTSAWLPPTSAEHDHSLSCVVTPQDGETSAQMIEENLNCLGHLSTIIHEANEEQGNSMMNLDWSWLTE
# [7] = target: T2, Inhibitor of nuclear factor kappa-B kinase subunit alpha (Homo sapiens); conditions: at 1 µM
# [8] = target: T3, Inhibitor of nuclear factor kappa-B kinase subunit beta (Homo sapiens) (UniProt O14920); conditions: at 0.1 µM
# T3 sequence (whole entry): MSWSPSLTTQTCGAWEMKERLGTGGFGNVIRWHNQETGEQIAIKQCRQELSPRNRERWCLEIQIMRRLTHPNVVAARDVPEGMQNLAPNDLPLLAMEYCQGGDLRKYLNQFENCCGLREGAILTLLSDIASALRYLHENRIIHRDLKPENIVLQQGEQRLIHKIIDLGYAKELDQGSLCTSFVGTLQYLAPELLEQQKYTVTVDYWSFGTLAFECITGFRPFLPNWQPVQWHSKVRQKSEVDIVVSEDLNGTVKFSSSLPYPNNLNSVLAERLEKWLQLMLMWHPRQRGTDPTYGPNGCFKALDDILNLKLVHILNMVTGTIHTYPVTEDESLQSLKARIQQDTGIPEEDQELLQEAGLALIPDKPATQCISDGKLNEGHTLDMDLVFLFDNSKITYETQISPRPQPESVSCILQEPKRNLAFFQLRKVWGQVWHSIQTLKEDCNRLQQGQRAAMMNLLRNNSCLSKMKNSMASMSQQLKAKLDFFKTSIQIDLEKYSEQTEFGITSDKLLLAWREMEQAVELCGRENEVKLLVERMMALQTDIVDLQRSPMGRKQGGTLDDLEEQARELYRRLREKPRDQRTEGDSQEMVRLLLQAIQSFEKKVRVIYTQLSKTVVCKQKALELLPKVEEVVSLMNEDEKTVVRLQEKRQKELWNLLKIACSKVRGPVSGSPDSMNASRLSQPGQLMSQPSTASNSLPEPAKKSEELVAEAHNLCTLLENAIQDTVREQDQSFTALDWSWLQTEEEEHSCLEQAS
# [9] = target: T3, Inhibitor of nuclear factor kappa-B kinase subunit beta (Homo sapiens); conditions: at 1 µM
# [10] = target: T4, Inhibitor of nuclear factor kappa-B kinase subunit epsilon (Homo sapiens) (UniProt Q14164); conditions: at 0.1 µM
# T4 sequence (whole entry): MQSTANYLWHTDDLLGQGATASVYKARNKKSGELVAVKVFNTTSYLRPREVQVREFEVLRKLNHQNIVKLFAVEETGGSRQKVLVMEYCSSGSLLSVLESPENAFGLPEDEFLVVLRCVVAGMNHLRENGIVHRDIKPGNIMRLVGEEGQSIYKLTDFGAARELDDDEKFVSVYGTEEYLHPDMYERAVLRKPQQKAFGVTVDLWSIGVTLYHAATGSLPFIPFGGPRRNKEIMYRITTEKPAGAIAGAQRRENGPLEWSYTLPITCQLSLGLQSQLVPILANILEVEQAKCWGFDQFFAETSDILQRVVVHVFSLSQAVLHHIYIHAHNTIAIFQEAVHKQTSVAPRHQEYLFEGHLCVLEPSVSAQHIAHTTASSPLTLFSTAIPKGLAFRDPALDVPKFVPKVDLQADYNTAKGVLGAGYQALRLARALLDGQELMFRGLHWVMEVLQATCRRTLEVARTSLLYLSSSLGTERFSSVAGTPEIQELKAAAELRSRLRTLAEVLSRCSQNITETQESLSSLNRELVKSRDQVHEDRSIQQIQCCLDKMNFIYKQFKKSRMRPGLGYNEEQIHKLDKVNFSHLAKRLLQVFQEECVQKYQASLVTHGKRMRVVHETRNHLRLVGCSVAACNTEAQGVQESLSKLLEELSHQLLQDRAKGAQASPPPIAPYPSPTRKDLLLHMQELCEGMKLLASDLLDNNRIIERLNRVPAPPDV
# [11] = target: T4, Inhibitor of nuclear factor kappa-B kinase subunit epsilon (Homo sapiens); conditions: at 1 µM
# [12] = target: T5, Serine/threonine-protein kinase Nek1 (Homo sapiens) (UniProt Q96PY6); conditions: at 0.1 µM
# T5 sequence (whole entry): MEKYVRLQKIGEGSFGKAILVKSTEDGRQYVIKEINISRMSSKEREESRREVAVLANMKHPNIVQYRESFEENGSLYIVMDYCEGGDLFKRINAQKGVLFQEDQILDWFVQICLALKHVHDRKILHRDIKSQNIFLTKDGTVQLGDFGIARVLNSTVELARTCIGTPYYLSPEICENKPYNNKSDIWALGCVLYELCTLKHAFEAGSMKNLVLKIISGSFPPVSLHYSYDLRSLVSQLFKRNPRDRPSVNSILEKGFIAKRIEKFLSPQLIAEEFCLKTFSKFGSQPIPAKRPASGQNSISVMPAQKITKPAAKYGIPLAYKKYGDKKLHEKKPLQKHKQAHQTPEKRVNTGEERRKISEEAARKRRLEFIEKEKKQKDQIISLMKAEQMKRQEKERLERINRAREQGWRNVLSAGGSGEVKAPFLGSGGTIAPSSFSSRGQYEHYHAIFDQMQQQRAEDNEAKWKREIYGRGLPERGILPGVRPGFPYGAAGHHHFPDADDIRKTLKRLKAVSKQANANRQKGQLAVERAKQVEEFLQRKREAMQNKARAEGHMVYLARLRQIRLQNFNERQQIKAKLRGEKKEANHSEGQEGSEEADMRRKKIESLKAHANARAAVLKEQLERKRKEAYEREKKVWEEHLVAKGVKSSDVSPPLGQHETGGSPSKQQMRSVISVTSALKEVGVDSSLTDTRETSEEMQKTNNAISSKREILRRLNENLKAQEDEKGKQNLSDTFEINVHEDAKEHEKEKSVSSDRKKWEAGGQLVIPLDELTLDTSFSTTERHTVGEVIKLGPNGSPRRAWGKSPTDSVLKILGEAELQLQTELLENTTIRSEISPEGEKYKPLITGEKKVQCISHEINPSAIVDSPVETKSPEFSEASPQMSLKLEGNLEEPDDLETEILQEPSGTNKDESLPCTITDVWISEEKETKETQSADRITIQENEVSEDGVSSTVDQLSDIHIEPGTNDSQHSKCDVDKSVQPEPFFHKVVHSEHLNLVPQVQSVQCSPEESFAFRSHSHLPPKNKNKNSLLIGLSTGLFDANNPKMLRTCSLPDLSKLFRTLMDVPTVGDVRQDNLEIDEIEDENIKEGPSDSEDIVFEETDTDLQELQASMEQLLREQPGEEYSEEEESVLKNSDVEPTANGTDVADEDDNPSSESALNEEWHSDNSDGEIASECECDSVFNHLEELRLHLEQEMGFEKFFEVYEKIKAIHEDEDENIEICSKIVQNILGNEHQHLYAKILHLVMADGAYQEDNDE
# [13] = target: T5, Serine/threonine-protein kinase Nek1 (Homo sapiens); conditions: at 1 µM
# [14] = target: T6, Serine/threonine-protein kinase Nek2 (Homo sapiens) (UniProt P51955); conditions: at 0.1 µM
# T6 sequence (whole entry): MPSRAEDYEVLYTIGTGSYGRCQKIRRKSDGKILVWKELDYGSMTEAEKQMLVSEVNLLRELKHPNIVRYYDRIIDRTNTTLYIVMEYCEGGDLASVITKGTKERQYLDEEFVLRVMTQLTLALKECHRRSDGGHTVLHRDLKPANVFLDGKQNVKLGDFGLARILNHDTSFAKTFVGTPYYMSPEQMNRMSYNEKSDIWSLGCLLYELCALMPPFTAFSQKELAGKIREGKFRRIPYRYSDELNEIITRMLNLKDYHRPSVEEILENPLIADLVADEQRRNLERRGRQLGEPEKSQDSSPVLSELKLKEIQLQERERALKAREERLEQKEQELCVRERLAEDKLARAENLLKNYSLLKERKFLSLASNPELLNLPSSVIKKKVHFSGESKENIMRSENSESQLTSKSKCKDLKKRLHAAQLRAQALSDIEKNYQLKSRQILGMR
# [15] = target: T6, Serine/threonine-protein kinase Nek2 (Homo sapiens); conditions: at 1 µM
# [16] = target: Serine/threonine-protein kinase Nek6 (Homo sapiens) (UniProt Q9HC98); conditions: at 0.1 µM
# [17] = target: Serine/threonine-protein kinase Nek6 (Homo sapiens) (UniProt Q9HC98); conditions: at 1 µM
# [18] = target: Serine/threonine-protein kinase Nek7 (Homo sapiens) (UniProt Q8TDX7); conditions: at 0.1 µM
# [19] = target: Serine/threonine-protein kinase Nek7 (Homo sapiens) (UniProt Q8TDX7); conditions: at 1 µM
# [20] = target: T7, Serine/threonine-protein kinase Nek9 (Homo sapiens) (UniProt Q8TD19); conditions: at 0.1 µM;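 also: reported value is the mean percent inhibition of NEK9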
# T7 sequence (whole entry): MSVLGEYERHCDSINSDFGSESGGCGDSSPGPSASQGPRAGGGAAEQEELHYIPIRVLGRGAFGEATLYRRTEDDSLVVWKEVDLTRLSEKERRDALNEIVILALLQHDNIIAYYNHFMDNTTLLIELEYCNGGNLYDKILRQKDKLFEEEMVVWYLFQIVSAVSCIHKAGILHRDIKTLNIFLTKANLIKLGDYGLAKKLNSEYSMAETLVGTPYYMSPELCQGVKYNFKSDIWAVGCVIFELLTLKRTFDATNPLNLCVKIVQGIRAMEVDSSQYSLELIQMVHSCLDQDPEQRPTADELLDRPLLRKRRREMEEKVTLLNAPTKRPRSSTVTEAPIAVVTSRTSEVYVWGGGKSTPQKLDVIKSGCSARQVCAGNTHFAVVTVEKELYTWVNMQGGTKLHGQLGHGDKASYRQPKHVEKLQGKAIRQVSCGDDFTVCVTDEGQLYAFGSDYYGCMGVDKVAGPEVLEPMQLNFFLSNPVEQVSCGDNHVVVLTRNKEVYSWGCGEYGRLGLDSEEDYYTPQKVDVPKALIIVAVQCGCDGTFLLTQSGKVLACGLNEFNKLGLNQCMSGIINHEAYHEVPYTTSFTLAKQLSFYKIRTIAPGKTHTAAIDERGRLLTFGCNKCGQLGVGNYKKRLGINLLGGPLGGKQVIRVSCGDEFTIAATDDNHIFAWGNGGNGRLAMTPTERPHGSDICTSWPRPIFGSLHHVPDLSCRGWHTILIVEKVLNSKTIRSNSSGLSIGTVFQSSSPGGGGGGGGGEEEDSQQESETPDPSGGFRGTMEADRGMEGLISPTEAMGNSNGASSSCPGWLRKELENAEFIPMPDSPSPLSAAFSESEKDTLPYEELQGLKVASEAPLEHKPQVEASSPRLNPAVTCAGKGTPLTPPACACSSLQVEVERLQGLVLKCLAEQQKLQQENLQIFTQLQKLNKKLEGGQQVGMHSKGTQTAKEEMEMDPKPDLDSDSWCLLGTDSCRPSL
# Casein kinase II subunit alpha (Homo sapiens), sequence (P68400 whole entry, looked up): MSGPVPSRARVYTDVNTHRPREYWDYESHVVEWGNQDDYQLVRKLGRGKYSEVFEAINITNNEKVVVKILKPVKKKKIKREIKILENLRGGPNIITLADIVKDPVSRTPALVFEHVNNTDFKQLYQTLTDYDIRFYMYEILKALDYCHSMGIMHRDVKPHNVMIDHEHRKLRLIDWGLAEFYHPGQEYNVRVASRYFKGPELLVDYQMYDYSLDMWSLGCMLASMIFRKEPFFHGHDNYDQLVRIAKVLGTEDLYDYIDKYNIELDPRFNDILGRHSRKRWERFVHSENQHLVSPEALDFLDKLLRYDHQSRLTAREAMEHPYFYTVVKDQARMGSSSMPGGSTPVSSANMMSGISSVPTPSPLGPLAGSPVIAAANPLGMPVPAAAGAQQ
# Serine/threonine-protein kinase Nek7 (Homo sapiens), sequence (Q8TDX7 whole entry, looked up): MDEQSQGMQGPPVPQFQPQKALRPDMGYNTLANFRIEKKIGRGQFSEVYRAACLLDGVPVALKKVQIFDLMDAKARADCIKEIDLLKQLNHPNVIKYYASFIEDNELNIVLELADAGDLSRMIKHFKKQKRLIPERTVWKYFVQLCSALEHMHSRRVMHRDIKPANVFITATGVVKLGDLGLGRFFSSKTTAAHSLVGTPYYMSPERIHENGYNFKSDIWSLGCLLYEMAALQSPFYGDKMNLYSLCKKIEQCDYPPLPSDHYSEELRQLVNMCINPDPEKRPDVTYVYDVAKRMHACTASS
# Serine/threonine-protein kinase Nek6 (Homo sapiens), sequence (Q9HC98 whole entry): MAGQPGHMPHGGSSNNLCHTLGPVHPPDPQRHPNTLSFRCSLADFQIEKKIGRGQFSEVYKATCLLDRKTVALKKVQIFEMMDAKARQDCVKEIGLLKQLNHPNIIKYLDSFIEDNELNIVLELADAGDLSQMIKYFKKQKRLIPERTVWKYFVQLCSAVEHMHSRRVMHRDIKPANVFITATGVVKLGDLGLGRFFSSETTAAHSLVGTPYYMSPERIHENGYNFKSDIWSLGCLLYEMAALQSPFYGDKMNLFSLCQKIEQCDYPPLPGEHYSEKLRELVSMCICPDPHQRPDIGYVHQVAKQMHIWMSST
# Sphingosine kinase 1 (Homo sapiens), sequence (Q9NYA1 whole entry): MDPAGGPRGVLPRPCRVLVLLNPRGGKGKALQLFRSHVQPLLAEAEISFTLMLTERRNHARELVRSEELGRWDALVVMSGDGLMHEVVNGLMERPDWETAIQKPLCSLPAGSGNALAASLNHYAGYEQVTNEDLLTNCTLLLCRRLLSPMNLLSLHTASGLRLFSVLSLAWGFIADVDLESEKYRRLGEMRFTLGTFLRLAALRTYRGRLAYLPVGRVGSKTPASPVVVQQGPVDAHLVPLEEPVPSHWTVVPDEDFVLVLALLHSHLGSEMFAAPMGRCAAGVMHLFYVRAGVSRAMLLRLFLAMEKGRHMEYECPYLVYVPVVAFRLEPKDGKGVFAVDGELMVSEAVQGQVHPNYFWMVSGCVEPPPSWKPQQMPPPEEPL
compound,measurement,setting,value
CCS(=O)(=O)c1ccc(OC)c(Nc2ncc(-c3cccc(F)c3)o2)c1,inhibition,[1],0.12%
same,inhibition,[2],-0.46%
same,inhibition,[3],0%
same,inhibition,[4],15.4%
same,inhibition,[5],46.8%
same,inhibition,[6],9.53%
same,inhibition,[7],11%
same,inhibition,[8],6.88%
same,inhibition,[9],9.91%
same,inhibition,[10],10.8%
same,inhibition,[11],8.87%
same,inhibition,[12],4.05%
same,inhibition,[13],5.27%
same,inhibition,[14],6.14%
same,inhibition,[15],7.08%
same,inhibition,[16],-1.8%
same,inhibition,[17],1.24%
same,inhibition,[18],4.07%
same,inhibition,[19],0.27%
same,inhibition,[20],7.49%
